Test results taken from PubChem BioAssay.
Activity calls are given as the source filed them. Unless noted, how the calls were made is not given here.

What was measured:
[1] = system: Wnt5a (protein binding on small-molecule microarray); assay: Wnt5a binders on small-molecule microarray, primary screen, biophysical, 635/667 nm fluorescence (AID 1142); settings: 635 nm fluorescence, higher = more signal;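 further: fluorescence read at 667 nm with signal to noise per printed feature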
[2] = cell viability in Huh7 cells, primary screen, cytotoxicity control for HCV replication inhibitor project, CellTiter-Glo luminescence, basal, 48 h (AID 1143); settings: Huh7 HCV replicon, higher = more signal, called active from +8 up or from −8 down;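 further: Huh7 hepatoma cells carrying a hepatitis C replication reporter with no stimulus; test concentration not given here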
[3] = P. aeruginosa biofilm formation inhibitors, primary screen, PAO1 strain, BacTiter-Glo luminescence, LB-PBS (AID 1144); settings: 12 h, higher = more signal
[4] = CREB reporter modulators without forskolin, primary screen, cell-based, PC12, CRE-LacZ reporter, unstimulated (AID 1145); settings: no forskolin, luminescence, 4.5 h, higher = more signal, called active from +8 up or from −8 down
[5] = CREB reporter modulators under forskolin, primary screen, cell-based, PC12, CRE-LacZ reporter, forskolin-stimulated (AID 1146); settings: luminescence, 4.5 h, higher = more signal, called active from +8 up or from −8 down;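 further: PC12 cells with 6xCRE LacZ reporter stimulated by forskolin 10 µM; beta-galactosidase reporter signal reflecting CREB driven transcription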
[6] = biological target: Streptavidin (Streptomyces avidinii) (UniProt P22629); assay: streptavidin binders on small-molecule microarray, primary screen, artefact control for SMM compound annotation, biophysical, 635/667 nm fluorescence (AID 1147); settings: streptavidin binding, higher = more signal;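 further: signal reflects streptavidin binding to arrayed compounds as a control protein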
Streptavidin (Streptomyces avidinii), sequence (P22629 whole entry, looked up): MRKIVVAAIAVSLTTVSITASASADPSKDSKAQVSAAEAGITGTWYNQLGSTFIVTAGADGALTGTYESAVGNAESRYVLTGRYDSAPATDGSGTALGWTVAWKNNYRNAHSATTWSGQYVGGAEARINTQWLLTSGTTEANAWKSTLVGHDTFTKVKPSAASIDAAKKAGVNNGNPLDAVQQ

[7] = small-molecule binders of probe aInhba, primary screen, biochemical, small-molecule microarray, 635/667 nm fluorescence (AID 1148); settings: higher = more signal;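 further: score merges 667nm spot fluorescence with signal-to-noise for antibody binding to printed compounds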
Torsin-1A (Homo sapiens) [8] = biological target: Torsin-1A (Homo sapiens) (UniProt O14656); assay: torsin A binders from cell lysate, primary screen, small-molecule microarray, wild-type, 635/667 nm (AID 1149); settings: COS7 hTOR1A-WT lysate, 635 nm fluorescence, higher = more signal
Torsin-1A (Homo sapiens), sequence (O14656 whole entry, looked up): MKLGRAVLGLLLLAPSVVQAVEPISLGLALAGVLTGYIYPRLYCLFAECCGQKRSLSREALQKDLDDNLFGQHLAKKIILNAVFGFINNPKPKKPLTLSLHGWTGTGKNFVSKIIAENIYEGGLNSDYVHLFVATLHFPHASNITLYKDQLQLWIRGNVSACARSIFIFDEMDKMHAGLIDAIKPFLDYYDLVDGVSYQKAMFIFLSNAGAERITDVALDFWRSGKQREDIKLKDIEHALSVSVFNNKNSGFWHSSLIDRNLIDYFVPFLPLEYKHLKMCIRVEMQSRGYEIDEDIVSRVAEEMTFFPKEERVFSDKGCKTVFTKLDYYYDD

Torsin-1A (Homo sapiens) [9] = biological target: Torsin-1A (Homo sapiens) (UniProt O14656); assay: small-molecule binders of mutant TOR1A in lysate, primary screen, cell lysate, small-molecule microarray, COS7 lysate, 635/667 nm fluorescence (AID 1150); settings: COS7 hTOR1A mutant lysate, 635 nm fluorescence, higher = more signal;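 further: score pools 667 nm emission and signal to noise measuring lysate protein binding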
[10] = system: Sonic hedgehog protein (Shh); assay: small-molecule binders of Shh protein, primary screen, biochemical, small-molecule microarray, 635/667 nm fluorescence (AID 1151); settings: small-molecule microarray binding, 635 nm fluorescence; higher = more signal;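 further: Shh protein binding to compounds spotted on small-molecule microarray slides; score combines spot fluorescence intensity with signal-to-noise across triplicate slides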
[11] = E. coli DRC41 culture turbidity changes, primary screen, E. coli filamentation inducer project, strain DRC41, OD650, 48 h (AID 1152);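 further: E. coli MC1000 strain DRC41 lacking acrAB efflux pump and sulA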; settings: E. coli DRC41 (acrAB sulA), higher = more signal, called active from +8 up or from −8 down
[12] = small-molecule binders of probe aLefty1, primary screen, biochemical, small-molecule microarray, 635/667 nm fluorescence (AID 1153); settings: higher = more signal;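 further: score merges spot fluorescence with signal-to-noise ratio from the scanned slide images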
[13] = PSAC antagonists in infected red cells, primary screen, cell-based, P. falciparum Indochina, OD700, 1 h (AID 1154); settings: P. falciparum Indochina infected RBC osmotic lysis, higher = more signal, called active from +8 up or from −8 down
[14] = PSAC antagonists in infected red cells, primary screen, cell-based, P. falciparum Indochina, OD700, 2 h (AID 1155);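 further: lysis reports solute entry through the parasite surface anion channel PSAC; channel blockers reduce lysis of infected cells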; settings: P. falciparum Indochina infected erythrocytes, osmotic lysis OD700; higher = more signal, called active from +8 up or from −8 down
[15] = osmotic lysis modulators in infected erythrocytes, primary screen, PSAC antagonist project, cell-based, P. falciparum Indochina, OD700, 3 h (AID 1156); settings: higher = more signal, called active from +8 up or from −8 down
[16] = PSAC antagonists in infected red cells, primary screen, cell-based, P. falciparum Indochina, OD700, 18 h (AID 1157); settings: P. falciparum Indochina infected erythrocytes, osmotic lysis OD700, 18 h; higher = more signal, called active from +8 up or from −8 down
[17] = modulators of S6 phosphorylation in cells, primary screen, cell-based, A549, cytoblot, luminescence, serum-stimulated (AID 1158); settings: A549 phospho-S6 cytoblot, 5 h, higher = more signal;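 further: serum-stimulated A549 lung adenocarcinoma cells; signal is phosphorylated S6 detected by cytoblot immunostaining with HRP secondary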
[18] = biological target: NADPH oxidase 2 (Homo sapiens) (UniProt P04839); assay: NOX2-dependent H2O2 signal modulators, primary screen, NOX inhibitor project, cell-based, HEK293-NOX2, PMA-stimulated, Amplex Red fluorescence (AID 1159); settings: 45 min, higher = more signal, called active from +8 up or from −8 down; further: test concentration not given here
NADPH oxidase 2 (Homo sapiens), sequence (P04839 whole entry, looked up): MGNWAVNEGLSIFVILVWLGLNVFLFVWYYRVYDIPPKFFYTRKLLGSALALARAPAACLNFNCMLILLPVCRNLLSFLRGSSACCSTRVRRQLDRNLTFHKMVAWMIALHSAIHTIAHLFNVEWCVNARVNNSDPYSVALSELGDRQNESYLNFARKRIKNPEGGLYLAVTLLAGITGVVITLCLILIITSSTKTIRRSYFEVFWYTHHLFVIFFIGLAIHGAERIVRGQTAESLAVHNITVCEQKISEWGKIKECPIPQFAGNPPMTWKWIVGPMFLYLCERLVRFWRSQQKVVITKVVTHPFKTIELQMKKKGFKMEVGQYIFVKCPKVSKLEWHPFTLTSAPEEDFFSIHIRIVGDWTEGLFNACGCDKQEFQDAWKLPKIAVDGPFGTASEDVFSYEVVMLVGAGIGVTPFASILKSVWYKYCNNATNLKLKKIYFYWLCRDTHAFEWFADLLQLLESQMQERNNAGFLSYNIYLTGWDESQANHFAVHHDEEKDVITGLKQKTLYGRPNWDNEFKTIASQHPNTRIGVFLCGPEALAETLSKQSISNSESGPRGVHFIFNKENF

[19] = biological target: NADPH oxidase 4 (Homo sapiens) (UniProt Q9NPH5); assay: NOX4-dependent H2O2 signal modulators, primary screen, NOX inhibitor project, cell-based, HEK293-NOX4, tetracycline-induced, Amplex Red fluorescence (AID 1160); settings: 45 min, higher = more signal, called active from +8 up or from −8 down
NADPH oxidase 4 (Homo sapiens), sequence (Q9NPH5 whole entry, looked up): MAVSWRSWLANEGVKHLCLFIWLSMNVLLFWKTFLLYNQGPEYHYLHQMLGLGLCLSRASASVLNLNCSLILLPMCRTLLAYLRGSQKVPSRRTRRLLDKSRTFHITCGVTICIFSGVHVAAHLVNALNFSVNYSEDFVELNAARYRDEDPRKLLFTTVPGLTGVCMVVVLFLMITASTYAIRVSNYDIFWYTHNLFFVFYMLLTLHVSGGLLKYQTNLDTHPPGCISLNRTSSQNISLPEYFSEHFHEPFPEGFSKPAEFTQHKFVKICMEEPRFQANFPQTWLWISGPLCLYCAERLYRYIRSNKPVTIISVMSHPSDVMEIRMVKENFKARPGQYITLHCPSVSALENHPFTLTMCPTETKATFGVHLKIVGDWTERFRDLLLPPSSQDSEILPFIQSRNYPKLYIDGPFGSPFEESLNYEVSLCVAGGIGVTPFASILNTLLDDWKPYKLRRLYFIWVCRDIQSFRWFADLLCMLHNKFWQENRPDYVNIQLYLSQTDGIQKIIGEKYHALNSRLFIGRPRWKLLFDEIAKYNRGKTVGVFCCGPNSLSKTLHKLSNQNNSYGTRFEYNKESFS

[20] = biological target: NADPH oxidase 5 (Homo sapiens) (UniProt Q96PH1); assay: NOX5-dependent H2O2 signal modulators, primary screen, NOX inhibitor project, cell-based, HEK293-NOX5, Amplex Red fluorescence (AID 1161); settings: HEK293-NOX5, ionomycin, 45 min, higher = more signal
NADPH oxidase 5 (Homo sapiens), sequence (Q96PH1 whole entry, looked up): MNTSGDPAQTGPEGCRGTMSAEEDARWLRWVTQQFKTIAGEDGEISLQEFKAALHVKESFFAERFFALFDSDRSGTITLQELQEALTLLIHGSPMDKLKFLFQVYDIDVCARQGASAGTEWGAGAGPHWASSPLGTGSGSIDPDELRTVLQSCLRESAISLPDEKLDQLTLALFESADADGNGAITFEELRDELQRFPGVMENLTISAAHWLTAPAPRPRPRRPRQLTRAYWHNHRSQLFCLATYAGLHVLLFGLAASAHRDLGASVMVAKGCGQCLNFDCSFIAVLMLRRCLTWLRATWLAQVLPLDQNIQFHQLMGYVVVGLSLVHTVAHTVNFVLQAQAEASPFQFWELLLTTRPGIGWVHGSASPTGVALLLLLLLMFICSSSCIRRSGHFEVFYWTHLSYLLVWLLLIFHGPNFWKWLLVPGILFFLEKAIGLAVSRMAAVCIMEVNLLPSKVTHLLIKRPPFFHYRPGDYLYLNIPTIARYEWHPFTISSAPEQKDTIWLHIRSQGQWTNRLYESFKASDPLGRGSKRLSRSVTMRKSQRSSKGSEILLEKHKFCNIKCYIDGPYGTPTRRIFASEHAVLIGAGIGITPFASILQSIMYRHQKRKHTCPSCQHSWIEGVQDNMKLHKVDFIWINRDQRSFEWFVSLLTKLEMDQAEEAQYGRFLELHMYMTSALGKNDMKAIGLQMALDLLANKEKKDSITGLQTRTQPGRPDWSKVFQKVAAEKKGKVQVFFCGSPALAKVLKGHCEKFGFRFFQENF

COCCCNC(=O)[C@@]1(Cc2ccccc2N=[N+]=[N-])N=C(c2ccc(OCCCO)cc2)O[C@H]1c1ccccc1CN=[N+]=[N-]
composite z-score [1]: 0.972
z-score [2]: -5.06 (inactive)
z-score [3]: -0.389 (inactive)
z-score [4]: 1.84 (inactive)
z-score [5]: -1.75 (inactive)
composite z-score [6]: 1.08
composite z-score [7]: 0.246
composite z-score (Torsin-1A (Homo sapiens) [8]): 0.554
composite z-score (Torsin-1A (Homo sapiens) [9]): 0.752
composite z-score [10]: -0.265
z-score [11]: 0.871 (inactive)
composite z-score [12]: 0.152
z-score [13]: 24.8 (active)
z-score [14]: 8.62 (active)
z-score [15]: 2.41 (inactive)
z-score [16]: 0.74 (inactive)
z-score [17]: 2.17
z-score [18]: -2.73 (inactive)
z-score [19]: 0.7 (inactive)
z-score [20]: -1.16

Cc1ccc(S[C@]2(C(=O)NCc3ccccc3)CC(=O)N(C3Cc4ccccc4C3)[C@@H]2c2ccc(CO)cc2I)cc1
composite z-score [1]: -0.265
z-score [2]: -2.56 (inactive)
z-score [3]: -0.394 (inactive)
z-score [4]: -0.179 (inactive)
z-score [5]: -0.17 (inactive)
composite z-score [6]: -0.299
composite z-score [7]: -0.157
composite z-score (Torsin-1A (Homo sapiens) [8]): -0.265
composite z-score (Torsin-1A (Homo sapiens) [9]): -1.03
composite z-score [10]: -0.0358
z-score [11]: 3.36 (inactive)
composite z-score [12]: 0.0049
z-score [13]: 3.94 (inactive)
z-score [14]: -0.533 (inactive)
z-score [15]: -0.406 (inactive)
z-score [16]: -0.63 (inactive)
z-score [17]: 1.58
z-score [18]: 0.542 (inactive)
z-score [19]: -0.966 (inactive)
z-score [20]: 1.42

CCCCC=C[C@@H](NC(=O)CCc1ccccc1)c1ccccc1
composite z-score [1]: 0.317
z-score [2]: -1.98 (inactive)
z-score [3]: 0.175 (inactive)
z-score [4]: -0.951 (inactive)
z-score [5]: -0.0104 (inactive)
composite z-score [6]: 1.64
composite z-score [7]: 0.128
composite z-score (Torsin-1A (Homo sapiens) [8]): 0.677
composite z-score (Torsin-1A (Homo sapiens) [9]): 0.701
composite z-score [10]: 0.0847
z-score [11]: -2.27 (inactive)
composite z-score [12]: 0.396
z-score [13]: 1.36 (inactive)
z-score [14]: 0.592 (inactive)
z-score [15]: -0.985 (inactive)
z-score [16]: 1.28 (inactive)
z-score [17]: -0.0113
z-score [18]: -0.753 (inactive)
z-score [19]: -0.487 (inactive)
z-score [20]: 0.736

COc1ccc(C(=O)Nc2ccc3c(c2)[C@]2(O[C@@H](CCO)[C@H]([Si](C)(C)c4ccc(OC)cc4)[C@H]2C)C(=O)N3Cc2ccccc2)cc1
composite z-score [1]: 0.476
z-score [2]: -8.09 (active)
z-score [3]: -1.18 (inactive)
z-score [4]: 1.82 (inactive)
z-score [5]: -0.606 (inactive)
composite z-score [6]: 0.328
composite z-score [7]: -0.0209
composite z-score (Torsin-1A (Homo sapiens) [8]): 0.816
composite z-score (Torsin-1A (Homo sapiens) [9]): 0.671
composite z-score [10]: 1.83
z-score [11]: 0.257 (inactive)
composite z-score [12]: -0.147
z-score [13]: 4.99 (inactive)
z-score [14]: 1.42 (inactive)
z-score [15]: 2.07 (inactive)
z-score [16]: -0.237 (inactive)
z-score [17]: 0.776
z-score [18]: -5.81 (inactive)
z-score [19]: -1.21 (inactive)
z-score [20]: 0.304

Cc1ccc(C(C)CC(O)C2C=CC3C(=O)N(Cc4ccccc4)C(=O)C3N2n2cnnc2)o1 (stereo not given)
composite z-score [1]: 1.36
z-score [2]: -0.167 (inactive)
z-score [3]: 0.928 (inactive)
z-score [4]: 0.323 (inactive)
z-score [5]: 1.14 (inactive)
composite z-score [6]: 0.352
composite z-score [7]: 1.36
composite z-score (Torsin-1A (Homo sapiens) [8]): 0.173
composite z-score (Torsin-1A (Homo sapiens) [9]): 0.663
composite z-score [10]: -0.265
z-score [11]: -1.44 (inactive)
composite z-score [12]: 1.21
z-score [13]: 2.31 (inactive)
z-score [14]: 0.793 (inactive)
z-score [15]: 0.809 (inactive)
z-score [16]: 0.709 (inactive)
z-score [17]: -0.63
z-score [18]: -0.168 (inactive)
z-score [19]: -1.78 (inactive)
z-score [20]: -2.17

CN(C)C(=O)[C@@]1(CCC(=O)OC(C)(C)C)N=C(c2ccc(OCCCO)cc2)O[C@H]1c1ccccc1N=[N+]=[N-]
composite z-score [1]: 1.46
z-score [2]: -1.84 (inactive)
z-score [3]: -0.0215 (inactive)
z-score [4]: 1.31 (inactive)
z-score [5]: -1.33 (inactive)
composite z-score [6]: 1.6
composite z-score [7]: 0.277
composite z-score (Torsin-1A (Homo sapiens) [8]): 1.76
composite z-score (Torsin-1A (Homo sapiens) [9]): 2.25
composite z-score [10]: 0.18
z-score [11]: 0.0366 (inactive)
composite z-score [12]: 0.646
z-score [13]: 32.9 (active)
z-score [14]: 32.2 (active)
z-score [15]: 1.78 (inactive)
z-score [16]: 3.02 (inactive)
z-score [17]: -0.192
z-score [18]: -3.57 (inactive)
z-score [19]: 0.0136 (inactive)
z-score [20]: -1.97

C=CCOc1ccc([C@@H]2CC=C(C(=O)OCC)[C@H](c3cccc(Br)c3)N2S(=O)(=O)c2ccc(C)cc2)cc1
composite z-score [1]: 0.141
z-score [2]: -4.43 (inactive)
z-score [3]: 0.681 (inactive)
z-score [4]: -0.424 (inactive)
z-score [5]: 0.165 (inactive)
composite z-score [6]: 0.414
composite z-score [7]: -0.0831
composite z-score (Torsin-1A (Homo sapiens) [8]): 0.0699
composite z-score (Torsin-1A (Homo sapiens) [9]): 0.307
composite z-score [10]: 0.0537
z-score [11]: 0.251 (inactive)
composite z-score [12]: -0.012
z-score [13]: 0.652 (inactive)
z-score [14]: -0.384 (inactive)
z-score [15]: -0.864 (inactive)
z-score [16]: -2.24 (inactive)
z-score [17]: 1.11
z-score [18]: 0.629 (inactive)
z-score [19]: 0.399 (inactive)
z-score [20]: -0.0171

C=CCN1C(=O)[C@@]2(O[C@@H](CCO)[C@H]([Si](C)(C)c3ccc(OC)cc3)[C@H]2C)c2cc(NC(=O)[C@H](C)O)ccc21
composite z-score [1]: 0.442
z-score [2]: -5.04 (inactive)
z-score [3]: -0.856 (inactive)
z-score [4]: 17.4 (active)
z-score [5]: -0.213 (inactive)
composite z-score [6]: 0.0832
composite z-score [7]: -0.0695
composite z-score (Torsin-1A (Homo sapiens) [8]): 0.923
composite z-score (Torsin-1A (Homo sapiens) [9]): 1.01
composite z-score [10]: 1.46
z-score [11]: 0.301 (inactive)
composite z-score [12]: -0.0879
z-score [13]: 23 (active)
z-score [14]: 6.92 (inactive)
z-score [15]: 0.903 (inactive)
z-score [16]: 1.62 (inactive)
z-score [17]: 0.29
z-score [18]: -0.54 (inactive)
z-score [19]: 0.552 (inactive)
z-score [20]: -0.335
